Experimental data as given in PubChem BioAssay AID624202 (National Center for Advancing Translational Sciences (NCATS), 2012).
The whole screen tested about 380,000 compounds, of which about 4,000 (1.1%) were called active. Another 3% or so got no clear call; they are omitted. Calls follow the shape of the dose curve; as a rule, active = well fitted activation curve with a large enough effect; inconclusive = small, poorly fitted or top-dose-only effect; inactive = no such curve, though single readings can be large or run the other way. What follows is part of a selection rich in actives, with near analogues and random picks from the rest.

Experiment: qHTS Assay to Identify Small Molecule Activators of BRCA1 Expression; also: nearly all actives have a fitted effect of over 80% in size
Conditions: MCF7-BRCA1-FFLuc reporter, luminescence, 48 h; series mostly up to 46.1 µM; activation: at the top concentration
Method in brief: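 Reporter cells (MCF7, BRCA1 promoter-firefly luciferase) received library compounds across a concentration series for 48 h. End-point luminescence was measured and concentration-effect curves derived after normalization.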
Potency is read from the fitted curve at half-maximal effect.

Structure (SMILES)	activation	Potency
Cc1ccccc1-c1nc(CS(=O)(=O)CC(=O)Nc2cc(Cl)cc(Cl)c2)c(C)o1	-32.8% (inactive)	
COc1cc(-c2nnn(CC(=O)NCc3ccccc3)n2)cc(OC)c1OC	-8.64% (inactive)	
O=C(N/N=C/c1c[nH]c2ccccc12)c1ccccc1O		8.91 µM (active)
CCN(CC)S(=O)(=O)c1ccc(-c2cn3ccc(C)cc3n2)cc1		3.55 µM (active)
CC(=O)c1ccc(NC(=O)c2cc(-c3cccs3)on2)cc1	67.3% (inactive)	
COc1ccc(-n2c(=O)c3c(c4cc(OC)ccc4n3C)n(Cc3cccc(C)c3)c2=O)cc1	-15.1% (inactive)	
CCOC(=O)c1cccc(NC(=O)c2cc(S(=O)(=O)N3CCCC(C)C3)cn2C)c1 (stereo not drawn)	-55.3% (inactive)	
CN(C)Cc1cn(-c2ccccc2)nc1-c1ccccc1	14.5% (inactive)	
O=C(NCCC1=CCCCC1)c1ccc(Cl)c([N+](=O)[O-])c1		7.94 µM (active)
CCN(CC)C(=O)c1sc2nc(-c3ccccc3)ccc2c1N		2.24 µM (active)
COc1ccc(Cc2n[nH]c(=S)n2NC(=O)Nc2ccc(C)cc2)cc1		12.6 µM (active)
CN(N=O)c1ccc(C=C2c3ccccc3-c3ccccc32)cc1	-55.1% (inactive)	
Cc1ccc(-c2nc3ccccn3c2Nc2ccc(F)cc2)o1	23.2% (inactive)	
O=c1c(-c2ccccc2)coc2cc(O)ccc12		12.6 µM (active)
COc1ccc(N=C(C)c2sc3ccccc3c2O)cc1		5.01 µM (active)
CC(=O)Nc1cccc(NC(=O)CSc2nccn2Cc2ccc(F)cc2)c1	4.89% (inactive)	
COc1ccc(NC(=O)Nc2ccc3nsnc3c2)cc1		2.51 µM (active)
COc1cccc(N2CCN(S(=O)(=O)c3cc(Br)cc4c3N(C(=O)C3CC3)CC4)CC2)c1	3.39% (inactive)	
O=C(O)c1cccnc1NC1CCCC1	0.755% (inactive)	
CSc1ccc(CCNC(=O)c2cnn(-c3ccccc3)c2-n2cccc2)cc1	0% (inactive)	
Cc1cc(/C=C2/SC(=O)N(CC(=O)N3CCCC3)C2=O)ccc1N1CCOCC1	24.6% (inactive)	
c1csc(-c2nnc(COc3ncnc4sccc34)o2)c1	-5.83% (inactive)	
Cc1ccccc1-n1c(C)cc(/C=N/NC(=O)c2ccc(CN3CCOCC3)cc2)c1C	-10.3% (inactive)	
CCN(CC)C(=O)C1=C(C)N(Cc2ccc(OC)cc2)C(=O)C(CC(=O)NCc2ccco2)C1 (stereo not drawn)	-12.6% (inactive)	
O=C(NC1=NCCS1)c1ccc(Cl)s1		5.62 µM (active)
CCOC(=O)CSc1nnc(CNc2ccc(F)cc2)o1	-0.722% (inactive)	
CCN(CC)C(=O)CSc1nnc(-c2ccc(S(=O)(=O)NCc3ccccc3Cl)cc2)o1	-7.09% (inactive)	

Structure (SMILES)	activation	Potency
COc1cccc(NC(=O)CSc2cc(=O)n(C)c3ccc(Cl)cc23)c1	13.2% (inactive)	
CC(C)(C)C1CCC(C(=O)NCC(c2cccs2)N2CCOCC2)CC1 (stereo not drawn)	-16.4% (inactive)	
COc1ccc(NC(=O)Cn2c(=O)n(Cc3ccc(C(=O)NCc4ccccc4Cl)cc3)c(=O)c3ccccc32)cc1	7.5% (inactive)	
CC(=O)c1cccc(NC(=O)c2nc(-c3ccccc3)n(-c3cccc(C)c3)n2)c1	-0.252% (inactive)	
O=C(Nc1ccccc1)c1ccc(NC(=O)c2cccs2)cc1		7.94 µM (active)
O=C1O/C(=C\c2ccc(O)cc2)C(O)=C1c1ccc(O)cc1	13.3% (inactive)	
COc1ccc(-n2c(=O)c3ccccc3n(Cc3ccccc3Cl)c2=O)cc1	13.8% (inactive)	
S=C(Nc1ccc(Cl)cc1Cl)N1CCCC1	97.8% (inactive)	
CCOC(=O)c1c(C)[nH]c(C)c1S(=O)(=O)N1CCC(C(=O)Nc2ccc(C)c(Cl)c2)CC1	-39.2% (inactive)	
CC1(C)CC(=O)C=C(c2ccccc2CO)C1=O	14.4% (inactive)	
COc1ccc(OCc2cc(C(=O)N3CCCC3)no2)c2ccccc12	64.4% (inactive)	
Cc1ccc(-n2nnnc2CNC(=O)c2ccccc2C)cc1C	-4.16% (inactive)	
CCC(C(=O)Nc1cccc(Cl)c1C)n1nc(-c2ccc(C)cc2)ccc1=O (stereo not drawn)	-24.6% (inactive)	
O=C1c2ccccc2C(=O)N1c1ccc(S(=O)(=O)N2CCOCC2)c2ccccc12	1.74% (inactive)	
CCC(=O)c1c[nH]c(C(=O)NCC2CCCO2)c1 (stereo not drawn)	-7.15% (inactive)	
O=C(c1ccc2c(c1)N(Cc1ccc(Cl)cc1)C(=O)c1ccccc1S2(=O)=O)N1CCCCC1	7.95% (inactive)	
NS(=O)(=O)c1ccc(NC(=S)N2CCCC2)cc1	-14.7% (inactive)	
Cc1ccc(Cc2nc3ccccc3nc2SCC(=O)Nc2cccc(C(F)(F)F)c2)cc1	0.931% (inactive)	
COc1ccc(Cl)cc1N(C)C(=O)c1cc2c(=O)oc3ccc(C)cc3c2s1	12.6% (inactive)	
CCOc1ccc(CCNC(=O)CN(c2ccc(C)cc2)S(=O)(=O)N(C)C)cc1OCC	-3.76% (inactive)	
CCc1nc2onc(C)c2c(=O)n1CC(=O)O	0.973% (inactive)	
O=C(Nc1ccc(Cl)cc1)Nc1ccc(Oc2cccnc2)nc1	28.1% (inactive)	
O=C(Nc1cnn(Cc2ccc(Cl)cc2)c1)C1CCCC1	7.68% (inactive)	
Cc1cc(C(=O)Nc2nnc(C3CC3)s2)c(C)s1		3.55 µM (active)
CCN(CCCNC(=O)c1c(C)oc2ncn(CC(C)C)c(=O)c12)Cc1ccccc1	0% (inactive)	
O=C(c1cccc(Cl)c1)N1CCN(CCc2ccncc2)CC1	9.44% (inactive)	
